Laboratory results as given in the supplement of paper PMC11150407.
Where a name gives a salt, the structure may show the parent alone. The whole screen tested about 2,100 compounds, of which about 180 (8.6%) showed an effect of 50% or more. The list comes from a sample in which strong results are over-represented; it also holds similar structures and randomly drawn compounds.

Tested on: MOLM1 and UCSD/AML1 (averaged)
Assay: cell viability relative to DMSO control (POC); higher = less growth inhibition
Details: 1 µM; 72 h
Method: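 Primary viability screen in the 3q26 EVI1-high AML cell lines MOLM1 and UCSD/AML1 (1.5e3 cells/well, 384-well), compounds at 1 uM for 72 h. ATP CellTiter-Glo read-out given as percent of viable cells over DMSO control (POC), averaged over duplicates. DMSO was the negative control and 5 uM etoposide the positive control. This mapping covers the MicroSource Spectrum and Selleck anticancer libraries (drug names).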

SMILES | cell viability [%]
O=c1cc(-c2cccc3c2Sc2ccccc2S3)oc(N2CCOCC2)c1 | 69.4
O=C(O)CCCCCCCCCCCC[C@@H]1C=CCC1 | 93.9
CS(=O)(=O)CCCCN=C=S | 84.4
COc1ccc(-c2oc3cc(OC)c(OC)c(OC)c3c(=O)c2OC)cc1OC | 101
CC(=O)OCC(=O)[C@@]1(O)CCC2C3CCC4=CC(=O)C=C[C@]4(C)[C@@]3(F)[C@@H](O)C[C@@]21C (stereo not given in full) | 78.1
Cc1nc(N)sc1-c1ccnc(Nc2ccc(N3CCOCC3)cc2)n1 | 46.7
N#CCNC(=O)c1ccc(-c2ccnc(Nc3ccc(N4CCOCC4)cc3)n2)cc1 [Momelotinib (CYT387)] | 51.4
O=C(O)c1ccccc1 | 98.9
CC(CCC(=O)O)[C@H]1CCC2C3C[C@H](O)[C@@H]4C[C@H](O)CC[C@]4(C)C3CC[C@@]21C (stereo partly drawn) [alpha-HYDROXYDEOXYCHOLIC ACID] | 107
CC(C)(C)c1cnc(CSc2cnc(NC(=O)C3CCNCC3)s2)o1 | 2.81
Cc1cc(/C=C/c2ccc3cc(N(C)C)ccc3[n+]2C)c(C)n1-c1ccccc1 | 29.3
C[C@@H]1CC[C@@]23CCC4(C)[C@@](C=CC5[C@@]6(C)CC[C@H](O)C(C)(C)C6CC[C@]54C)(OC2=O)C3[C@H]1C (stereo not given in full) | 90.8
C=C1C(=O)[C@]23[C@H](CC[C@@H]1[C@@H]2O)[C@]12CO[C@@]3(O)[C@H](O)[C@H]1C(C)(C)CC[C@@H]2O | 94.3
CC1(C)CC2C1CCC1(C)OC2(C)CCC1O (stereo not given) | 91.4
CC(C)=CCC/C(C)=C/COc1ccc2ccc(=O)oc2c1 | 92.6
CC(C)(C)NCC(O)c1ccc(O)c(CO)c1 (racemic) | 93.2
O=C(O)c1cc2cc(Cl)ccc2[nH]1 | 98.1
O=C1c2c(O)ccc(O)c2C(=O)c2c(NCCNCCO)ccc(NCCNCCO)c21 | 8.27
O=C1c2c(O)cccc2Cc2cccc(O)c21 | 102
O=C1c2c(O)ccc(O)c2C(=O)c2c(NCCNCCO)ccc(NCCNCCO)c21 [Mitoxantrone Hydrochloride] | 2.15
O=C1c2cccc(O)c2C(=O)c2c(O)cccc21 | 104
NCCOB(c1ccccc1)c1ccccc1 | 117

SMILES | cell viability [%]
CC(C)CCC[C@@H](C)[C@H]1CC[C@H]2[C@@H]3CC(=O)[C@H]4C[C@@H](O)CC[C@]4(C)[C@H]3CC[C@]12C [5alpha-CHOLESTAN-3beta-OL-6-ONE] | 107
Cc1ccc(C(=O)N(CCCN)[C@@H](c2oc3cc(Cl)ccc3c(=O)c2Cc2ccccc2)C(C)C)cc1 | 13.4
Cc1ccc(C(=O)N(CCCN)[C@@H](c2nc3cc(Cl)ccc3c(=O)n2Cc2ccccc2)C(C)C)cc1 | 15.3
CC(=O)O[C@@H]1C[C@H]2C(C)(C)C(=O)CC[C@]2(C)[C@H]2CC[C@@]3(C)[C@H](c4ccoc4)OC(=O)[C@H]4O[C@]43[C@@]21C | 100
CNC(=O)c1ccc(N2C(=S)N(c3ccc(C#N)c(C(F)(F)F)c3)C(=O)C2(C)C)cc1F [MDV3100 (Enzalutamide)] | 102
CC(C)CC(NC(=O)[C@H](C)N)C(=O)O (mixture of isomers) | 105
COc1cc(C)c(C(=O)Oc2cc(C)c(C(=O)O)c(O)c2C)c(OC)c1C | 109
CNS(=O)(=O)c1ccc(NC(=O)c2ccccc2C(=O)O)cc1 | 110
Nc1nc(=O)c2[nH]c(=O)cnc2[nH]1 | 112
C[C@]12CCC(=O)C=C1C=C[C@@H]1[C@@H]2CC[C@@]2(C)[C@H]1CC[C@@]21CCC(=O)O1 | 83.2
CN1CCC(CNc2ccc3ncc(-c4cccc(OC(F)(F)F)c4)n3n2)CC1 [SGI-1776 free base] | 80
O=c1c(O)cc([C@H]2Oc3cc(O)cc(O)c3C[C@H]2O)cc2c([C@H]3Oc4cc(O)cc(O)c4C[C@H]3O)cc(O)c(O)c12 | 104
CN1CCN(CCOc2cc(OC3CCOCC3)c3c(Nc4c(Cl)ccc5c4OCO5)ncnc3c2)CC1 [Saracatinib (AZD0530)] | 47.7
C=CC(=O)N1CCC[C@@H](n2nc(-c3ccc(Oc4ccccc4)cc3)c3c(N)ncnc32)C1 | 60.3
Cc1ccc2c(c1)CC[C@H]1CC(=O)CC[C@]21C | 104
CC(=O)N1CCCC1C(=O)O (stereo not given) | 108
O=C[C@H](O)[C@@H](O)[C@H](O)CO | 121
CC(=O)N[C@@H](C=O)[C@@H](O)[C@H](O)[C@H](O)CO | 107
CN(N=O)C(=O)N[C@@H](C=O)[C@@H](O)[C@H](O)[C@H](O)CO [Streptozotocin (Zanosar)] | 37.4
CC(=O)O[C@H]1CC[C@]2(C)[C@H]3CC=C4[C@@H]5CC(C)(C)CC[C@]5(C(=O)O)CC[C@@]4(C)[C@]3(C)CC[C@H]2C1(C)C | 102
COC(=O)[C@@]1(C)CCC[C@]2(C)c3ccc(O)c(C(C)C)c3CCC12 (stereo not given in full) | 109
COC(=O)c1cc(O)c(=O)c2c(O)c(O)ccc2c1 | 109

SMILES | cell viability [%]
Cc1cnc(-c2cnc(NCCNc3ccc(C#N)cn3)nc2-c2ccc(Cl)cc2Cl)[nH]1 | 133
Cc1cc(=O)oc2c(O)c(O)ccc12 | 93.6
C=C1CCC(C2CC(=O)OC2=O)C(=O)CCC2C1CC2(C)C (stereo not given) | 104
FC(F)c1nc2ccccc2n1-c1nc(N2CCOCC2)nc(N2CCOCC2)n1 | 26.8
CCOC(=O)c1c(C)cc(O)c(C=O)c1O | 98.9
CC(=O)/C(=C\c1ccccc1)CC(=O)O | 118
COC(=O)C[C@H]1C(C)(C)C(=O)[C@@H]2CC3=C(CC[C@]4(C)C3=CC(=O)O[C@H]4c3ccoc3)[C@@]1(C)C2=O | 93.4
CN1CCN(c2cccc(Nc3nc4c(-c5ccc(S(C)(=O)=O)cc5)cccn4n3)c2)CC1 | 33.3
CC1=CC2C(CC1=O)C(C)=CCC2C(C)C (stereo not given) | 92.7
COc1ccc(-c2cc(=O)c3c(OC)c(OC)c(OC)c(OC)c3o2)cc1 | 89.9
CC(=O)/N=c1/sc(S(N)(=O)=O)nn1C | 112
CSCC[C@H](NC=O)C(=O)N[C@@H](Cc1ccccc1)C(=O)O | 105
CC(=O)O[C@@H]1CC[C@@]2(C)C(C[C@@H](OC(C)=O)[C@@]3(C)C4=CC(=O)O[C@@H](c5ccoc5)[C@]4(C)CCC23)C1(C)C (stereo partly drawn) [3alpha-ACETOXYDIHYDRODEOXYGEDUNIN] | 82
O=c1cc(N2CCOCC2)oc2c(-c3ccccc3)cccc12 | 73.8
Oc1cccc(-c2nc(N3CCOCC3)c3oc4ncccc4c3n2)c1 | 25.7
Nc1ccc(C(=O)Nc2cccc(-c3nc(N4CCOCC4)c4oc5ncccc5c4n3)c2)cn1 | 52.7
OC[C@H]1O[C@@H](OCCc2ccc(O)cc2)[C@H](O)[C@@H](O)[C@@H]1O | 107
CC(=O)O[C@H]1CC[C@]2(C)C3=C(CC[C@H]2C1(C)C)[C@]1(C)CC[C@H]([C@H](C)CCC=C(C)C)[C@@]1(C)CC3 | 94.1
CCn1c(-c2nonc2N)nc2c(C#CC(C)(C)O)ncc(OC[C@H]3CCCNC3)c21 | 54
CCCCC[C@H](CC(=O)O)C(=O)O | 111
C[N+](C)(C)CCCCCC[N+](C)(C)C | 114
CCCCCCCCCCCCCCCCCCCCCCO | 101

SMILES | cell viability [%]
CCCCCCCCCCCCCCCC[N+](C)(C)C | 43.7
COc1cc(OC)c(-c2c(OC)cc(OC)cc2OC)c(OC)c1 | 104
CC1CCC2(OC1)OC1CC3C4CCC5C[C@@H](O)CCC5(C)C4=CCC3(C)C1[C@@H]2C (stereo partly drawn) [3beta-HYDROXYISOALLOSPIROST-9(11)-ENE] | 91.8
CC(=O)Nc1cccc(-n2c(=O)n(C3CC3)c(=O)c3c(Nc4ccc(I)cc4F)n(C)c(=O)c(C)c32)c1 | 27.3
CC(=O)Oc1cc(C)c2c(c1C(OC(C)=O)OC(C)=O)Oc1c(c(C)c(OC(C)=O)c3c1C(OC(C)=O)OC3=O)OC2=O (stereo not given) | 97.6
CC(=O)O[C@H]1C[C@@H](OC(C)=O)C(C)(C)C2CC(=O)[C@]3(C)C(CC[C@@]4(C)[C@H](c5ccoc5)OC(=O)[C@H]5O[C@]543)[C@]21C (stereo not given in full) | 97.1
CC(=O)Oc1cc(OC(C)=O)c2c(c1)O[C@H](c1ccc(OC(C)=O)c(OC(C)=O)c1)[C@@H](OC(C)=O)C2 | 96.7
COc1ccc(-c2cc(=O)c3c(O)cc(O)cc3o2)cc1O | 83
COc1cc(N2CCC(N3CCN(C)CC3)CC2)ccc1Nc1ncc(Cl)c(Nc2ccccc2S(=O)(=O)C(C)C)n1 | 30.7
C=CC(=O)Nc1cccc(Oc2nc(Nc3ccc(N4CCN(C)CC4)cc3OC)ncc2Cl)c1 | 86.3
COc1ccc(-c2oc3c(CC=C(C)C)c(O[C@@H]4O[C@H](CO)[C@@H](O)[C@H](O)[C@H]4O)cc(O)c3c(=O)c2O[C@@H]2O[C@@H](C)[C@H](O)[C@@H](O)[C@H]2O)cc1 | 83
CC(=O)O[C@H]1CC[C@@]2(C)[C@@H](CC[C@@H]3[C@@H]2CC(=O)[C@]2(C)[C@@H]4[C@H](C[C@@H]32)O[C@]2(CC[C@@H](C)CO2)[C@H]4C)C1 | 88.1
COc1cc(OC2CCN(C)CC2)ccc1Nc1ncc2c(n1)n(C1CCCC1)c(=O)n2C | 70.8
CC[C@@H]1C(=O)N(C)c2cnc(Nc3ccc(C(=O)NC4CCN(C)CC4)cc3OC)nc2N1C1CCCC1 | 13.2
CC[C@@H]1C(=O)N(C)c2cnc(Nc3ccc(C(=O)N[C@H]4CC[C@H](N5CCN(CC6CC6)CC5)CC4)cc3OC)nc2N1C(C)C [BI6727 (Volasertib)] | 14.5
CCOC(=O)CCCCCCCCCCCCC1C=CCC1 (stereo not given) | 103
CN1CCN(C(c2ccccc2)c2ccccc2)CC1 | 102
COC(=O)C1=CO[C@@H](O[C@@H]2O[C@H](CO)[C@@H](O)[C@H](O)[C@H]2O)[C@@H]2[C@@H](C)[C@@H](O)C[C@H]12 | 94.9
CC1(C)CCC[C@]2(C)[C@@H]3[C@H]1[C@@H](O)[C@@]2(C)C[C@H]3O | 92
